Experimental data: the supplement of paper PMC6411743
± gives the standard deviation of the averaged measurements. Targets with the largest changes are over-represented here; the source holds about 5,400 in all.

Target: T1, NUFIP2 (UniProt Q7Z417)
T1 sequence (whole entry): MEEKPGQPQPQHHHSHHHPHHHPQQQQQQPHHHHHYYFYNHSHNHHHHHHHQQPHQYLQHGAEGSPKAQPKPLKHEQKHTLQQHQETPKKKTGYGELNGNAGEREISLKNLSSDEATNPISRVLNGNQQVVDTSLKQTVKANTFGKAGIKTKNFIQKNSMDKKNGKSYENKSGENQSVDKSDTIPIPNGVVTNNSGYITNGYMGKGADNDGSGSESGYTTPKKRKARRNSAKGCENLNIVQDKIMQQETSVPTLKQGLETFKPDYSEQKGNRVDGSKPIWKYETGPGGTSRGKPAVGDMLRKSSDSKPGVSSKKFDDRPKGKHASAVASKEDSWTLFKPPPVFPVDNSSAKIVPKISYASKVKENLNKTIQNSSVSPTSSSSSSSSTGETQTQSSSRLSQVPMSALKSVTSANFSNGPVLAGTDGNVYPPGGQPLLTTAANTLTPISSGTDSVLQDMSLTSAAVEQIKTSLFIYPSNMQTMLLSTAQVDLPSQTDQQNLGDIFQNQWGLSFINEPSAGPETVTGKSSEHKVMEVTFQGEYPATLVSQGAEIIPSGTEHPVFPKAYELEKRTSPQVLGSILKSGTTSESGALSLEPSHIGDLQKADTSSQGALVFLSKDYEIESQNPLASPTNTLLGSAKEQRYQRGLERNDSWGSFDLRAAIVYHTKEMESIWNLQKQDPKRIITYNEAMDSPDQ
Assay: NP40-soluble protein abundance relative to vehicle (solubility fold change) (ratio); higher = more soluble protein in presence of GTP
Procedure: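 Solubility proteome profiling in Jurkat crude lysate. Lysate was treated with Mg-GTP (0.1-10 mM) for 10 min at room temperature and 3 min at 37 °C, then solubilised with 0.8% NP40 and benzonase, followed by ultracentrifugation. Proteins were quantified by TMT10 LC-MS/MS; the value is the NP40-soluble abundance relative to the NP40-processed vehicle, from 3 independent experiments.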

Structure (SMILES): Nc1nc2c(ncn2[C@@H]2O[C@H](COP(=O)(O)OP(=O)(O)OP(=O)(O)O)[C@@H](O)[C@H]2O)c(=O)[nH]1 [guanosine triphosphate]
- NP40-soluble protein abundance (concentration: 0.1mM): 0.964 ± 0.079
- NP40-soluble protein abundance (concentration: 0.5mM): 0.977 ± 0.14
- NP40-soluble protein abundance (concentration: 1mM): 1.06 ± 0.12
- NP40-soluble protein abundance (concentration: 2mM): 1.07 ± 0.15
- NP40-soluble protein abundance (concentration: 4mM): 1.17 ± 0.15
- NP40-soluble protein abundance (concentration: 6mM): 1.21 ± 0.15
- NP40-soluble protein abundance (concentration: 8mM): 1.28 ± 0.089
- NP40-soluble protein abundance (concentration: 10mM): 1.34 ± 0.13
